# System: RARb homodimer (NR concentration 270 nM)
# Assay: PBM binding z-score (relative to random genomic background probes); higher = stronger binding; sequences stand for … in GC…GCGATTGACAGCGTAGAATGAAGG
# Method in brief: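 Each nuclear receptor dimer, without ligand, was incubated for 1 h on custom Agilent 4×180K protein-binding microarrays. Binding was detected with antibodies against each partner (one per run), and scanned fluorescence was regression-normalized. The binding z-scores are referenced to random human genomic background probes.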
row,Sequence,PBM binding z-score
1,TCGAGTAGGTTAGGGGCATTGAGAATGGCGTCGA,0.964
2,TCGTATAGGTAAACAGGTGAAAGTCCGTAAGTTA,1.14
3,CTCGAAAGGTCGGATGAGGTGAGTATACGGATAA,2.69
4,CAAACTAGATCAAGGTCAAAGTCGGTTTGTGCCA,3.72
5,CATAGCAGGCCAATCTGGGTCACTCAAGGCTTGA,1.85
6,AGAATGAGGTTATACGAAGATCAGGGAAGAAAGT,0.559
7,GCTGCTAGGTGAACTGATGGTCAGCTAAAGCTCG,0.715
8,CGACCTAGGTCAGAACAGGACAGTGAAGGATGAT,2.62
9,CGAACTAGGTCATAACAGGACAGTGAAGGATGAT,2.36
10,TCGGGTAGGTTAGTCGGGGCATTCAGCCAACATA,1.24
11,CATACATGGTCAGCTAGGCCAGAGTAGGGACGGC,0.263
12,TCTATTAGTTGAAGGGCAACCAACGAGTCCGTTT,1.4
13,CAAACTAGGTCACGAAAGGTGAAAGTCGAATGAC,4.73
14,GCAGACAGGTGACACGCAGGTAACTCAGGGTGGC,0.28
15,AGAATGAGGTTAAGATCAGGTAAACAGAATACAT,0.989
16,CCTACTGGGCCAAAGGTCATTGAATCCAATGCTC,4.89
17,TCGAGTTGGTCAAAGGTCACACACTCGAAATGCG,4.92
18,TCCTATAGGTAATACAGGTGAAAGTCGGCATCTA,0.461
19,GATACAGGGTCAGCTAGAGCCCAGAGTATGGAAA,2.3
20,TCGAGTAGGTTAGGGGCATTTAGAATGGCGTCGA,0.875

row,Sequence,PBM binding z-score
1,CGAACTAGGTCAAGGGCAGTGAATCTCCGCACGC,3.25
2,TAGCCTAGGTCATGAGGGCCAGTATAGTGTCGGC,3.01
3,CGTCCAAGGTCATAGGAGGGCAGTGAAGACAGAT,4.01
4,GCTCCTAGGTCAGGTTGGTCAGCTAACGGGTACG,3.18
5,ATCTAAAGGTCGACGAGGTGAGTATACACCGTTT,3.05
6,ATATGTAGGTTAGCTGGGGTCATCCAGACTAGGC,4.24
7,CAAACTAAGTCAAAGGTCAAAGTCGAGCCAACCA,4.68
8,AATACAGGGTCATCGTAGGCCAGAGAACGCACAG,3.8
9,TCATATAGGTATATGCTAGGTGAAAGTCCGATCT,0.347
10,ACTTACGGGCCAACGAGGTTATAGCACGCGTATA,1.08
11,TCATATAGGTAAATGCTAGGTGAGAGTCCGATCT,0.0117
12,GCGCCTGGGGCATCAGCAGGTTACCATAACTTAA,0.912
13,TTACCAAGGTGAGCTGAGGGCGTTGATCCAACTC,0.362
14,ACTATTAGTTGAGACGAGGGCAACCGATAGGTTG,1.2
15,TTACCAAGGTGAAAGTCGTTGATCCCTCTGTAGA,0.704
16,CTACCAAGGTGCACAAGGTCGTTGATTACTATTC,1.71
17,AGAATGAGGTTATACCTAGATCAGGGAAGAAAGT,0.483
18,CGTCAAAGTTCAACTAAGGTACCGTAAAGCACGC,4.34
19,TCTCGGAGGACACGAAGGCCAGAGCTTTCCAGAG,1
